Screening results from PubChem.
This excerpt belongs to a sample that is enriched for hits.
Hedgehog inh: Hedgehog pathway signaling inhibitors, primary screen, luminescence, Shh-LIGHT2 cells, Gli-luciferase | Shh-LIGHT2 Gli-luciferase reporter, 30 h | inhibition, % (test concentration not listed) | 22,000 compounds, 2.1% hits | AID 2313, 2010;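 active means mean inhibition across valid replicates above about 65%, limit read from the data; inconclusive means mean under the limit, yet half or more replicates past it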;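 further: pathway switched on by Shh-conditioned medium diluted 1 in 25 in low serum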
BJeLR viability: BJeLR cell viability loss, primary screen, luminescence, CellTiterGlo ATP; BJeLR fibroblasts viability, 48 h; HRASV12, hTERT and SV40 LT/ST transformed; viability loss activity score, % (no concentration beside the values); 30,000 compounds, 0.64% hits; in the data active means viability loss activity score above about 50%; inconclusive means no clear call, values can overlap the other calls; inactive means below about 35%;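 further: higher score means fewer live cells and less ATP luminescence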
Of the large screens only hits and unclear results are named; the others gave an inactive call.

O=C(CN(Cc1ccc(Br)cc1)S(=O)(=O)c1ccccc1)Nc1ccccc1	none (no result: Hedgehog inh)
O=C(CCO[C@@H]1O[C@H](CO)[C@@H](O)[C@H](O)[C@H]1O)c1ccc(O)cc1	none (no result: BJeLR viability)
Brc1ccc2ncnc(-c3ccccc3)c2c1	none (no result: Hedgehog inh)
C=CC(C)(C)c1c2c(c(O)c3c(=O)c4ccc(O)c(O)c4oc13)C=CC(C)(C)O2	Hedgehog inh 93
Cc1ccc(S(=O)(=O)Nc2cccc3c2O[C@@H](CN(C)CC2CCCCC2)[C@@H](C)CN([C@H](C)CO)C3=O)cc1	Hedgehog inh 88
O=C1c2c(O)ccc(O)c2C(=O)c2c(NCCNCCO)ccc(NCCNCCO)c21	BJeLR viability 109.7
COC(=O)c1ccc(/C=C2/Oc3ccccc3N(Cc3ccccc3F)C2=O)cc1	none (no result: Hedgehog inh)
C=C[C@@]12COC(=O)C(=C)C1[C@@H](O)[C@H](C(=C)C(=O)OC)[C@@H](OC(=O)C(=C)CO)C2 (some centres not stated)	none
CC(C)NC(=O)N(C)C[C@H]1OCCCC[C@@H](C)Oc2ccc(NS(=O)(=O)c3cn(C)cn3)cc2C(=O)N([C@H](C)CO)C[C@@H]1C	Hedgehog inh 72 (no result: BJeLR viability)
CC(=O)n1c(-c2ccc(C)cc2)cc(-c2ccc(C)cc2)c(C#N)c1=O	none
Nc1cc(=O)[nH]c(S/C=C/c2ccccc2)n1	none (no result: Hedgehog inh)
O=C(NCc1cccnc1)c1ccc(/C=C2\Sc3ccccc3N(Cc3ccccc3F)C2=O)cc1	BJeLR viability 122.8 (no result: Hedgehog inh)
C=CCN1C(=O)C(CC(=O)Nc2ccccc2)SC1=Nc1ccc(O)cc1 (configuration not stated)	none (no result: Hedgehog inh)
COc1c(O[C@@H]2O[C@H](CO)[C@@H](O)[C@H](O)[C@H]2O)cc2c(c1OC)-c1ccc(SC)c(=O)cc1C(NC(C)=O)CC2 (some centres not stated)	none
COc1ccc(C(=O)NCCn2cc(SC(C)c3ccccc3)c3ccccc32)cc1 (configuration not stated)	Hedgehog inh 78
Cc1nn(C(=O)C2CCCN2S(=O)(=O)c2ccccc2)c(C)c1Sc1ccccc1 (configuration not stated)	none (no result: Hedgehog inh)
COc1c(-c2coc3cc4c(cc3c2=O)CC(O)C(C)(C)O4)ccc2c1C=CC(C)(C)O2 (configuration not stated)	Hedgehog inh 90.8
CC(=O)N1CC(C)Sc2cc(S(=O)(=O)Nc3cccc(Cl)c3)ccc21 (configuration not stated)	none (no result: Hedgehog inh)
CC1=NN(C(=O)CCc2ccccc2)C(O)(c2ccccc2)C1 (configuration not stated)	none (no result: Hedgehog inh)
Cc1ccc(-c2nnc(Nc3ccccc3)c3ccccc23)cc1S(=O)(=O)NC(C)(C)C	none (no result: Hedgehog inh)
COc1c(C)c(O)c(C)c(O)c1C(=O)CCc1ccccc1	none
COc1ccccc1NC(=O)/C=C\c1ccco1	Hedgehog inh 68
Cc1noc(C)c1NC(=O)Nc1cccc2c1O[C@H](CN(C)Cc1ccc(-c3ccccc3)cc1)[C@@H](C)CN([C@H](C)CO)C2=O	none
Oc1ccc(-c2nc(-c3ccc(F)cc3)c(-c3ccncc3)[nH]2)cc1	Hedgehog inh 73.9
COc1ccc(S(=O)(=O)N(C)C[C@@H]2Oc3ccc(NC(=O)Cn4cnnn4)cc3C(=O)N([C@H](C)CO)C[C@@H]2C)cc1	none
Cc1noc(C)c1NC(=O)Nc1ccc2c(c1)C(=O)N([C@H](C)CO)C[C@H](C)[C@@H](CN(C)S(=O)(=O)c1ccccc1)OCCCC[C@@H](C)O2	none (no result: BJeLR viability)
c1ccc(CN(CCN(Cc2ccccn2)Cc2ccccn2)Cc2ccccn2)nc1	BJeLR viability 110
O=C(Nc1ccc(-n2nncc2-c2ccccc2)cc1)c1c(F)cccc1F	none (no result: Hedgehog inh)
O=C1/C(=C/c2ccc(-c3nn[nH]n3)cc2)C(c2ccccc2)Oc2ccccc21 (configuration not stated)	Hedgehog inh 74
O=C(O)CCC(=O)N=S(c1ccccc1)c1ccccc1	none
C[C@@H]1CN([C@@H](C)CO)C(=O)c2cc(NC(=O)CCN3CCOCC3)ccc2O[C@@H]1CN(C)Cc1ccccc1	none
CCc1nn(CC(=O)NCCc2ccc(S(N)(=O)=O)cc2)c(=O)c2cc3occc3n12	none (no result: Hedgehog inh)
COc1ccc(NC(=O)Nc2ccc3c(c2)CC(=O)N([C@H](C)CO)C[C@@H](C)[C@@H](CN(C)Cc2ccc(Cl)c(Cl)c2)O3)cc1	none (no result: BJeLR viability)
CC(Oc1ccccc1-c1ccccc1)c1n[nH]c(=S)n1-c1ccccc1 (configuration not stated)	Hedgehog inh 69.4
CN(C)CCCn1cc(C2=C(c3c[nH]c4ccccc34)C(=O)NC2=O)c2ccccc21	none
COc1ccc(S(=O)(=O)Nc2ccc3c(c2)CC(=O)N([C@@H](C)CO)C[C@@H](C)[C@@H](CN(C)S(=O)(=O)c2ccc(Cl)cc2)O3)cc1	none (no result: BJeLR viability)
C=CCNC(=O)c1ccc(C(F)(F)F)nc1C	none (no result: Hedgehog inh)
COc1ccc(-n2c(-c3cccc(OC)c3)csc2=NCc2cccnc2)cc1	Hedgehog inh 71
O=C(/C=C/c1ccccc1)OC[C@]12O[C@H]1[C@@H](O)[C@@H]1C=CO[C@@H](O[C@@H]3O[C@H](CO)[C@@H](O)[C@H](O)[C@H]3O)[C@@H]12	none
Cc1nc(SCC(=O)O)c2c3c(sc2n1)CCCC3	none
O=C(/C=C/c1ccco1)Nc1cccc2cccnc12	none (no result: Hedgehog inh)
C[C@@H]1CCCCO[C@@H](CN(C)S(C)(=O)=O)[C@@H](C)CN([C@H](C)CO)C(=O)c2cc(NS(=O)(=O)c3ccc(F)cc3)ccc2O1	Hedgehog inh 74 (no result: BJeLR viability)
C[C@@H]1CN([C@@H](C)CO)C(=O)c2cccc(NC(=O)c3cnccn3)c2O[C@@H]1CN(C)Cc1ccncc1	none
Cc1nc2ccc(-c3nc4ccc(NC(=O)c5cccs5)cc4[nH]3)cc2[nH]1	none (no result: Hedgehog inh)
C[C@]12CCC3c4ccc(O)cc4CCC3C1CCC2=O (some centres not stated)	Hedgehog inh 89
C[C@]12CC[C@@H]3c4ccc(O)cc4CC[C@H]3[C@@H]1CC[C@@H]2O	Hedgehog inh 91
Cc1noc(C)c1NC(=O)N(C)C[C@@H]1Oc2ccc(NC(=O)C3CC3)cc2C(=O)N([C@@H](C)CO)C[C@@H]1C	none
CNC1CCc2cc(OC)c(OC)c(OC)c2-c2ccc(OC)c(=O)cc21 (configuration not stated)	Hedgehog inh 92, BJeLR viability 59
